Outcome and AC50 data for 3 molecules are collected here from PubChem BioAssay AID2284203 (EPA ToxCast).

Calls of active or inactive are those of the source. How the source made its calls: active means hit-call score of the fitted dose curve at least 0.9, where 1 is the maximum; inactive means score below 0.9.

Sequence of human Serotonin Transporter (SET), SLC6A4 (gene 6532) (P31645 whole entry, looked up): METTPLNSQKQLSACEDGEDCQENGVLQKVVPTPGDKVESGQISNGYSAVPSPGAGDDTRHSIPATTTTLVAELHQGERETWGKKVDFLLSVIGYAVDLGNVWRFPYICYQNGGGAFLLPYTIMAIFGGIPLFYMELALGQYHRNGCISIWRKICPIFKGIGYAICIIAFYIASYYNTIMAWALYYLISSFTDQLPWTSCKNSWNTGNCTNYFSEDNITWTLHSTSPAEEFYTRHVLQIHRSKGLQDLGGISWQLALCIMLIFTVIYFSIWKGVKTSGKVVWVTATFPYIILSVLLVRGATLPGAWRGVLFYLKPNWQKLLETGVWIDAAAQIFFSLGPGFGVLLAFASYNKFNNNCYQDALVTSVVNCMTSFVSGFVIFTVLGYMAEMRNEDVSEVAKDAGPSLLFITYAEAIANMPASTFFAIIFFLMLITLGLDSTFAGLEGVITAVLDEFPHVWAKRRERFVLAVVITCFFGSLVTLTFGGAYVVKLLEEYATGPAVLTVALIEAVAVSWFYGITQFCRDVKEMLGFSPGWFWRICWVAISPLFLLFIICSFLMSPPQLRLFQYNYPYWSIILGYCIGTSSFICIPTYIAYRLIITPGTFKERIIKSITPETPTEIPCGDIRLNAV

The assay has as its target human Serotonin Transporter (SET), SLC6A4 (gene 6532) (UniProt P31645). Kind of assay: ERF_FR_TR_hSLC6A4: Eurofins (ERF) Radioligand Binding LeadHunter Assay for human Serotonin Transporter (SET) human Agonism. The protocol: ERF_FR_TR_hSLC6A4 is a biochemical, single-readout assay that uses extracted gene-proteins in a cell-free assay. Measurements were taken 1 hour after chemical dosing in a 96-well plate. See SET Human Serotonin Transporter Binding (Antagonist Radioligand) Assay, Cerep.ERF_FR_TR_hSLC6A4 is an assay component calculated from the ERF_FR_TR_hSLC6A4 assay. It is designed to measure radioligand binding using a type of binding reporter as detected by scintillation counting with radiometry technology.Data from the assay component ERF_FR_TR_hSLC6A4 was analyzed at the assay endpoint, ERF_FR_TR_hSLC6A4, in the positive analysis fitting direction relative to DMSO as the negative control and baseline of activity. Using a type of binding reporter, loss-of-signal activity can be used to understand changes in enzymatic activity as they relate to gene SLC6A4. To generalize the intended target to other relatable targets, this assay endpoint is annotated to the transporter intended target family, where the subfamily is SLC6 / Monoamine.
Human recombinant serotonin transporter expressed in human HEK-293 cells are used in modified Tris-HCl buffer pH 7.4. A 2 ug aliquot is incubated with 0.4 nM [3H]Paroxetine for 60 minutes at 25C. Non-specific binding is estimated in the presence of 10 uM imipramine. Transporters are filtered and washed. The filters are then counted to determine [3H]Paroxetine specifically bound. Compounds are screened at 10 uM. Membrane protein may change from lot to lot; the concentration used will be adjusted if necessary.
With `CCCCC[C@H](O)CC(=O)CCc1ccc(O)c(OC)c1`, the call was inactive.
In the case of `COc1cc(/C=C/C(=O)CC(=O)/C=C/c2ccc(O)c(OC)c2)ccc1O`, the AC50 is 2.12 µM (active).
With `O=C(/C=C/c1ccc(O)cc1)CC(=O)/C=C/c1ccc(O)cc1`, the half-maximal activity concentration (AC50) is 3.2 µM (active).
